Source: PubChem BioAssay AID588511 (Johns Hopkins Ion Channel Center, 2011)
About 3,600 (1.2%) of roughly 310,000 compounds were called active.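 The calls were made as follows: active = ratio plate-corrected score three or more library SD toward inhibition, starting fluorescence score within five deviations; inactive = the rest.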 Only a selection was taken, and actives are over-represented in it overall.

Target: Anoctamin-1 (Mus musculus) (UniProt Q8BHY3)
Test: TMEM16A chloride channel inhibitors, primary screen, cell-based, HTS (AID 588511);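 as to normalized B-score (activity score, 25-100; higher = stronger inhibition): score derived from kinetic fluorescence span divided by baseline fluorescence per well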
Conditions: HEK293 TMEM16A/YFP iodide influx fluorescence, ionomycin; at 10 µM

Chain of Anoctamin-1 (Mus musculus) (Q8BHY3 whole entry, looked up): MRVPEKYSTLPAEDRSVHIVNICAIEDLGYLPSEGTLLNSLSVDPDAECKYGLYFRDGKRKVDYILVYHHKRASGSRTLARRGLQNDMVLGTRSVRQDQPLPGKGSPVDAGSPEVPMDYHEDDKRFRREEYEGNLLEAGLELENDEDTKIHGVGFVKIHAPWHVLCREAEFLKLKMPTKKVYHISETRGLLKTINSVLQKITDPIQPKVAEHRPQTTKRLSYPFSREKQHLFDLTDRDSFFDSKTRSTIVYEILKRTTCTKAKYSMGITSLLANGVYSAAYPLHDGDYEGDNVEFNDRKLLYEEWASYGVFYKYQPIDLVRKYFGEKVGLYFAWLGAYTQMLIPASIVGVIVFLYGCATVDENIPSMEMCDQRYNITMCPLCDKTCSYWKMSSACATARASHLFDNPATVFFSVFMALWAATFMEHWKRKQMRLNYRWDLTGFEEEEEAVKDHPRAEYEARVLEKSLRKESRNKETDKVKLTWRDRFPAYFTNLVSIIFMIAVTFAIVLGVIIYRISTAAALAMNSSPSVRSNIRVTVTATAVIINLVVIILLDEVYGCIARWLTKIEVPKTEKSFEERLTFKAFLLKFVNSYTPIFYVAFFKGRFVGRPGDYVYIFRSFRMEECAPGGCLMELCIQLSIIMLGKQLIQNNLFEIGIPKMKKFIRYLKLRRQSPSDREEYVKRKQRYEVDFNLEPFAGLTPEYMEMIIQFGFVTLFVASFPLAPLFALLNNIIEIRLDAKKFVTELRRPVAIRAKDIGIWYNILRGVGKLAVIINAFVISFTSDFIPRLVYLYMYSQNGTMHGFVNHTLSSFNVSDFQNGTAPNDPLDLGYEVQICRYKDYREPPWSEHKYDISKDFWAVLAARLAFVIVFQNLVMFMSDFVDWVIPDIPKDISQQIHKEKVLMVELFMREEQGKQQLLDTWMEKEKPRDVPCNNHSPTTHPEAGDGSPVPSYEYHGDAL

Compound | normalized B-score (activity score, 25-100; higher = stronger inhibition)
Cc1ccc(S(=O)(=O)NCc2csc(C)n2)c(C)c1 | inactive
COC(=O)c1ccc(COC(=O)c2c(C)nn(Cc3ccccc3Cl)c2Cl)o1 | 25 (active)
CCc1ccc(NC(=O)C(=O)NNC(=O)c2cccs2)cc1 | inactive
O=C(Cn1cnc2ccccc2c1=O)Nc1cccc(S(=O)(=O)N2CCCCC2)c1 | inactive
O=C(Nc1nc2c(F)cc(F)cc2s1)C1COc2ccccc2O1 (stereo not given) | inactive
O=C(N/N=C/c1cc(Br)c(O)c([N+](=O)[O-])c1)C(O)(c1ccccc1)c1ccccc1 | inactive
Cc1occc(=O)c1OCc1ccc(F)cc1 | inactive
O=C(Nc1cccc(S(=O)(=O)Nc2ccc(Cl)cc2)c1)c1ccc2c(c1)OCCO2 | 25 (active)
CCOC(=O)C1CCN(C(=O)C2CCCN(S(=O)(=O)c3ccc(OC)c(Cl)c3)C2)CC1 (stereo not given) | inactive
Cc1ccccc1NC(=O)C(C)c1ccc(-c2ccccc2)c(F)c1 (stereo not given) | 100 (active)
CCCC(C)n1[nH]c(=O)c2c(C)cc(C)nc21 (stereo not given) | inactive
CCn1nccc1C(=O)Nc1ccc(S(=O)(=O)NC23CC4CC(CC(C4)C2)C3)cc1 | 25 (active)
COc1ccc(CNC(=O)CN(Cc2ccccc2Cl)C(=O)c2csnn2)cc1 | inactive
COc1ccc(/C=C2\SC(=O)N(CCC(=O)NCCCn3ccnc3)C2=O)cc1 | inactive
Cc1ccc(C)c(OCCC(=O)OCC(=O)NC(=O)NCc2ccccc2)c1 | inactive
COc1ccc(CCN2CC(C(=O)NCCN3CCNC3=O)CCC2=O)cc1 (stereo not given) | inactive
O=C(NCc1ccccn1)C1CCN(S(=O)(=O)c2ccc(Br)cc2)CC1 | inactive
Cc1ccc(NC(=O)c2nc[nH]c2C(=O)N[C@@H](CCCCNC(=O)OC(C)(C)C)C(=O)OC(C)(C)C)cc1 | inactive
NC(=O)C1=C[C@@H](c2ccc3c(c2)OCO3)C[C@@H](OCCCCO)O1 | inactive
COc1ccc(NC(=O)CCS(=O)(=O)c2cc3c(cc2Cl)NC(=O)CO3)cc1OC | inactive
CCOC(=O)C1=C(CN2CCc3ccccc32)NC(=O)NC1c1ccc(Cl)cc1 (stereo not given) | inactive
CN(Cc1ccccc1)C(=O)COc1ccccc1 | inactive
O=C(Nc1ccccc1N1CCN(C(=O)c2ccccc2)CC1)c1ccco1 | inactive

Compound | normalized B-score (activity score, 25-100; higher = stronger inhibition)
CN(C)S(=O)(=O)c1ccc(Oc2ccc(S(=O)(=O)N(C)C)cc2)cc1 | inactive
Cc1cccc(-n2c(SCC(N)=O)nc3c(c2=O)C2(CCCCC2)Cc2ccccc2-3)c1 | 100 (active)
CC1CCCCC1NC(=O)c1cc(=O)[nH]c2ccccc12 (stereo not given) | inactive
COc1ccc(S(=O)(=O)NCCCc2ccccc2)cc1 | inactive
C=CCSc1nsc(NC(=O)Nc2cccc(C(C)=O)c2)n1 | 100 (active)
CCn1nccc1C(=O)Nc1ccc(Cl)c(Cl)c1 | inactive
CCCc1ccc(OCC(=O)NNC(=S)NC(=O)c2ccco2)cc1 | inactive
CCN(Cc1ccccc1)C(=O)CN1C(=S)NC(C)(C)CC1C (stereo not given) | inactive
COc1cc(SC#N)ccc1N=Cc1c(C)[nH]n(-c2ccc(C)cc2)c1=O | inactive
CN(c1cccc(NC(=O)c2ccc(CN3CCc4ccccc4C3)cc2)c1)S(C)(=O)=O | 25 (active)
N#Cc1nc(N)nc(N(c2ccccc2)c2ccccc2)n1 | 100 (active)
Cc1cc(F)ccc1N1CCC(N2CCN(C)C(CCO)C2)CC1 (stereo not given) | inactive
COc1ccc(/C(C)=N\NC(=O)c2ccc(-c3ccccc3)cc2)c(F)c1 | inactive
Cc1ccc2c(c1)N(CC(=O)N1CCCc3ccccc31)C(=O)C(C)O2 (stereo not given) | 100 (active)
CC(C)(C)C1CCC(C(=O)Nc2cccnc2)CC1 (stereo not given) | inactive
O=C(COC(=O)[C@H](Cc1ccccc1)NC(=O)c1cccs1)Nc1cc(F)ccc1F | inactive
CCN(CC)S(=O)(=O)c1ccc(N(C)CCc2ccc(OC)c(OC)c2)nc1 | inactive
CCc1ccccc1NC(=O)CSc1nnc(CCNC(=O)OC(C)(C)C)o1 | inactive
S=C(NCC1CCCO1)N1CCN(c2ccc(Cl)c(Cl)c2)CC1 (stereo not given) | 100 (active)
CSc1nnc2c(n1)OC(c1cn(C)c3ccccc13)N(C(C)=O)c1ccccc1-2 (stereo not given) | inactive
O=C(O)c1ccc(-n2nc(-c3ccccc3)c3ccccc3c2=O)cc1 | inactive
CCN(CC)S(=O)(=O)c1ccc(N(C)Cc2cccc(OC)c2OC)nc1 | 25 (active)
O=C(c1ccc(=O)oc1)N1CCC(C(O)(c2ccccc2)c2ccccc2)CC1 | inactive

Compound | normalized B-score (activity score, 25-100; higher = stronger inhibition)
O=C(CCS(=O)(=O)c1ccc2c(c1)NC(=O)CS2)NCc1ccccc1Cl | inactive
Cc1n[nH]c(=O)n1-c1ccc(Oc2ccccc2)cc1 | inactive
COc1ccc(S(=O)(=O)N2CCCCCC2)cc1C(=O)N(C)Cc1cccc(OC)c1OC | inactive
O=C(Cc1ccccn1)c1ccc(O)cc1O | inactive
CCNC(=O)c1ccc(OCC(=O)Nc2ccc(F)cc2)c(OC)c1 | inactive
CN(C)c1ccc(-c2nnc(-c3cccnc3)o2)cc1 | inactive
CCN(CC)S(=O)(=O)c1ccc(Cl)c(NC(=O)c2ccncc2)c1 | inactive
CC(=O)N1CCCc2cc(S(=O)(=O)N3CCCC(C(=O)N4CCN(c5cccc(Cl)c5)CC4)C3)ccc21 (stereo not given) | 100 (active)
O=C(Nc1cccc(Cl)c1Cl)c1ccccc1NC(=O)C1CC=CCC1C(=O)O (stereo not given) | inactive
O=C(NC(=S)Nc1ncccn1)c1ccccc1Br | inactive
Cc1cnc(NC(=O)c2ccccn2)s1 | inactive
Fc1ccc2[nH]c3c(N4CCSCC4)ncnc3c2c1 | 100 (active)
Cc1ccc(-c2c[n+](=O)c3c(n2[O-])CCC3)cc1 | inactive
Cc1snc(SCc2c(F)cccc2Cl)c1C#N | inactive
COc1cccc(C(=O)NCCS(=O)(=O)NCC2CCCO2)c1 (stereo not given) | inactive
O=C(NNC(=S)NCc1ccco1)C(c1ccccc1)c1ccccc1 | inactive
COc1ccc(C2C(C(C)=O)=C(O)C(=O)N2c2nccs2)cc1 (stereo not given) | inactive
O=C(NCCS(=O)(=O)c1ccc(Br)cc1)c1ccccc1Cl | inactive
COC(=O)c1cc(NC(=O)c2cc(C(C)(C)C)nn2Cc2cccc(C)c2)ccc1N1CCOCC1 | inactive
COc1ccc(S(=O)(=O)N2CCCCC2)cc1NC(=O)C1CC(=O)N(c2ccc3c(c2)OCCO3)C1 (stereo not given) | inactive
COc1ccc(CC(=O)Nc2nc(-c3ccc(F)c(F)c3)cs2)cc1OC | 25 (active)
CCC(=O)NC(Nc1nc2ccc(C)cc2s1)(C(=O)OC)C(F)(F)F (stereo not given) | inactive
CCn1ccnc1CN(C)C(=O)c1cc(COc2ccc(-n3cncn3)cc2)on1 | inactive

Compound | normalized B-score (activity score, 25-100; higher = stronger inhibition)
CCCNC(=O)c1onc(CSc2ccc(F)cc2)c1C(=O)NC(C)C | inactive
Cc1ccc(S(=O)(=O)c2ccc(Oc3ccccc3)cc2)cc1 | 100 (active)
COc1ccc(N2C(=O)C(CC(=O)Nc3ccc(F)cc3)N(CCc3cccs3)C2=O)cc1 (stereo not given) | inactive
Cc1ccc(F)cc1NC(=O)Cc1nn(C)c(=O)c2ccccc12 | 100 (active)
O=C(CCCN1C(=O)c2cccc3cccc(c23)C1=O)N1CCN(Cc2ccc3c(c2)OCO3)CC1 | 100 (active)
Cc1ccc(N2C(=O)S/C(=C/c3cn(C)c4ccccc34)C2=O)cc1 | 25 (active)
Cc1ccc(CSc2nc(-c3ccccc3)c(C#N)c(=O)[nH]2)cc1 | 100 (active)
CCOC(=O)C1CCN(S(=O)(=O)c2c(C)noc2C)CC1 | inactive
O=C(Cc1ccc(Cl)c(Cl)c1)Nc1ccc(SC(F)F)cc1 | inactive
CCc1ccc(-c2nc(SCC(=O)NC3CCCC3)n[nH]2)cc1 | 25 (active)
CCOC(=O)C(Sc1ncc(C#N)c(N)n1)C(C)C (stereo not given) | 100 (active)
CC(=O)N1c2ccc(S(=O)(=O)N3CCCC(C(=O)Nc4cccc(Cl)c4)C3)cc2CC1C (stereo not given) | inactive
COc1ccc(NC(=O)c2ccccc2[N+](=O)[O-])cc1OC | inactive
CCN1CCN(c2cc3nc(C)n(Cc4ccccc4)c(=O)c3cc2NC(=O)c2ccccc2F)CC1 | inactive
CS(=O)(=O)N(CC(=O)N1CCN(c2cccc(Cl)c2)CC1)c1ccccc1 | inactive
COc1cc(OC)cc(C(=O)NNC(=O)CNC(=O)c2ccc(Br)o2)c1 | inactive
CC(=O)Nc1ccc(C(=O)OCC(=O)Nc2ccc([N+](=O)[O-])cc2C(F)(F)F)cc1 | inactive
O=C(COc1cc(Cl)c(Cl)cc1Cl)NC(=O)NC1CCCC1 | inactive
CC(=O)c1c(C)[nH]c(C(=O)COC(=O)c2cccc(S(=O)(=O)N(C)c3ccccc3)c2)c1C | 100 (active)
CCOC(=O)c1ccc(-n2c(CCC(=O)O)ccc2-c2ccccc2)cc1 | inactive
CCCCC(=O)Nc1ccccc1N1CCN(c2ccc(F)cc2)CC1 | inactive
Cc1oc(-c2ccccc2F)nc1CS(=O)CC(=O)NCCN1CCCCC1C (stereo not given) | inactive
Cc1oc2nc(SCC(=O)NCc3cccnc3)nc(N)c2c1C | 100 (active)

Compound | normalized B-score (activity score, 25-100; higher = stronger inhibition)
COc1ccc(CCNC(=O)c2nnc(CS(=O)(=O)c3ccccc3)o2)cc1OC | inactive
CCOC(=O)c1cc(=O)c2ccc(OCc3ccccc3)cc2o1 | inactive
COC(=O)Cc1ccc(N(Cc2ccccc2F)S(=O)(=O)c2ccc(Br)cc2)cc1 | inactive
CCSc1nsc(NC(=O)Nc2cccc(C(C)=O)c2)n1 | inactive
O=C(Nc1ccccc1)c1ccccc1NC(=O)C(F)(F)F | 100 (active)
CCC(=O)N1CCCc2ccccc21 | inactive
C=CCC(CC=C)(C(N)=O)c1ccccc1 | inactive
COc1cc(NC(=O)C2=CC(c3ccco3)=NS(=O)(=O)N2C)cc(OC)c1OC | inactive
CCCCOc1ccc(-c2ncc(C(=O)OCC)c(N)n2)cc1 | inactive
CC1CN(C(=S)Nc2cccc(F)c2)CC(C)O1 (stereo not given) | inactive
Cc1cc2cc3c(cc2nc1SCC(=O)Nc1c(C)cccc1C)CCC3 | inactive
CCOc1ccc(S(=O)(=O)N2CCN(C(=S)NCC3CCCO3)CC2)cc1 (stereo not given) | inactive
COCCNS(=O)(=O)c1cc(Br)ccc1OC | inactive
Cc1cc(C)c(S(=O)(=O)N2CCOCC2)cc1C | inactive
Cc1ccc2cc(C)c(N3CCN(c4ccc(F)cc4)CC3)nc2c1 | inactive
CCOC(=O)N1CCN(C(=O)c2ccc3nc4cc(Cl)ccc4c(=O)n3c2)CC1 | inactive
CS(=O)(=O)c1ccccc1C(=O)Nc1ccc2sccc2c1 | inactive
CCNc1nc(-c2cc3ccccc3o2)cs1 | inactive
O=C(CSc1nnc(-c2cccs2)n1Cc1ccccc1)N1CCc2ccccc2C1 | inactive
O=C(N1CCCCC1)N1CCN(C(=O)N2CCCCC2)CC1 | inactive
COc1cc(NC(=O)C2=CC(c3ccc(C)cc3)=NS(=O)(=O)N2C)cc(OC)c1OC | inactive
O=C(CN1C(=O)/C(=C\c2ccc(C(F)(F)F)cc2)Sc2ccccc21)NCc1ccco1 | inactive
CN1C(CC(=O)Nc2ccc(Br)cc2)c2ccccc2CC1(C)C (stereo not given) | inactive
